Like-named read-outs stand apart in the source and are kept apart here.

Test [1] concerns RIPK3. Further details: species or system human, MV4-11 + K-562 + COLO205 + SK-N-BE2 + OVCAR-8. Conditions: read-out: apparent Kd, n = 1.
Test [2] concerns SPR. Further details: species or system human, MV4-11 + K-562 + COLO205 + SK-N-BE2 + OVCAR-8. Conditions: read-out: apparent Kd, n = 1.
The test system of test [3] is CSNK1D. More on the design: species or system human, MV4-11 + K-562 + COLO205 + SK-N-BE2 + OVCAR-8. The settings on record: compound concentrations:0.3nM, 1nM, 3nM, 10nM, 30nM, 100nM, 300nM, 1000nM,R2:0.90408083948088502,slope:1.4813297755061099,EC50 Standard Error, by the legend:Standard error of the EC50 estimation as provided by the drc package.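 Further: competition pulldown with Kinobeads ε in cell lysates, inhibitor preincubated 45 min at 4 °C, bound kinases quantified by LC–MS/MS against DMSO control.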
Test [4] has as its system NEK1. Further details: species or system human, MV4-11 + K-562 + COLO205 + SK-N-BE2 + OVCAR-8. The settings on record: read-out: apparent Kd, compound concentrations: 100 nM and 1000 nM (sheet 'Samples'), n = 1.
Test [5] relates to PLK1. More on the design: species or system human, MV4-11 + K-562 + COLO205 + SK-N-BE2 + OVCAR-8. Conditions: read-out: apparent Kd; compound concentrations: 100 nM and 1000 nM (sheet 'Samples'), CATDS: 1.2041031249847799E-2; n = 1.
In test [6] the test system is CSNK2A1. Conditions: hek293t cells.
The test system of test [7] is CSNK2A2. The settings on record: hek293t cells.
The subject of test [8] is CAMK2G. More on the design: species or system human, MV4-11 + K-562 + COLO205 + SK-N-BE2 + OVCAR-8. The settings on record: read-out: apparent Kd, compound concentrations: 100 nM and 1000 nM (sheet 'Samples'), n = 1.
The subject of test [9] is CAMK2B. More on the design: species or system human, MV4-11 + K-562 + COLO205 + SK-N-BE2 + OVCAR-8. Conditions: read-out: apparent Kd; compound concentrations: 100 nM and 1000 nM (sheet 'Samples'), CATDS: 6.4404686092337498E-3; n = 1.
Test [10] relates to CDK12. Further details: species or system human, MV4-11 + K-562 + COLO205 + SK-N-BE2 + OVCAR-8. The settings on record: read-out: apparent Kd; compound concentrations: 100 nM and 1000 nM (sheet 'Samples'), CATDS: 3.82162717704907E-3; n = 1.
Test [11] concerns ERN2. More on the design: species or system human, MV4-11 + K-562 + COLO205 + SK-N-BE2 + OVCAR-8. The settings on record: read-out: apparent Kd, n = 1.
Test [12] relates to MAP3K1. More on the design: species or system human, MV4-11 + K-562 + COLO205 + SK-N-BE2 + OVCAR-8. The settings on record: read-out: apparent Kd; compound concentrations: 100 nM and 1000 nM (sheet 'Samples'), CATDS: 4.4631882369260602E-3; n = 1.
Test [13] concerns MAP3K6. Further details: species or system human, MV4-11 + K-562 + COLO205 + SK-N-BE2 + OVCAR-8. The settings on record: read-out: apparent Kd; compound concentrations: 100 nM and 1000 nM (sheet 'Samples'), CATDS: 4.1891325824414301E-3; n = 1.
The test system of test [14] is MDN1. Further details: species or system human, MV4-11 + K-562 + COLO205 + SK-N-BE2 + OVCAR-8. The settings on record: read-out: apparent Kd; compound concentrations: 100 nM and 1000 nM (sheet 'Samples'), CATDS: 5.0398543071368297E-3; n = 1.
In test [15] the test system is PI4KB. Further details: species or system human, MV4-11 + K-562 + COLO205 + SK-N-BE2 + OVCAR-8. The settings on record: read-out: apparent Kd, n = 1.
Test [16] deals with PIK3CB. Further details: species or system human, MV4-11 + K-562 + COLO205 + SK-N-BE2 + OVCAR-8. The settings on record: read-out: apparent Kd; compound concentrations: 100 nM and 1000 nM (sheet 'Samples'), CATDS: 8.3047003401232992E-3; n = 1.
For test [17], the system named is ADRBK1. Further details: species or system human, MV4-11 + K-562 + COLO205 + SK-N-BE2 + OVCAR-8. The settings on record: read-out: apparent Kd; compound concentrations: 100 nM and 1000 nM (sheet 'Samples'), CATDS: 7.8557926604231804E-2; n = 1.
Setting [18] is: compound concentrations:100 nM and 1000 nM (sheet 'Samples').

By EC50 is commonly meant the concentration at which the effect is half-maximal. Regarding `Cl.NCc1ccc(-c2nc(-c3ccc(Cl)c(O)c3)c(-c3ccncc3)[nH]2)cc1` [SB-476429-A], the potency estimated from few doses is 1200 nM in test [1] (setting [18]) and 32.3 nM in test [2] (setting [18]). In addition, the EC50 in test [3] was 300 nM. Also, the Kd in [3] (read-out: apparent Kd) was 300 nM.
Take `COc1ccc(Nc2ncc(C#N)c(Nc3ccccc3C(N)=O)n2)cc1N1CCN(C)CC1.Cl` [GSK1558669A]: the potency estimated from few doses in test [4] (CATDS: 8.9161421311332902E-3) is 272 nM; in [5], 113 nM.
In the case of `COc1cc(Nc2ncc3c(C)nc(-c4cc5ccccc5[nH]4)n3n2)cc(OC)c1OC` [GW869516X], the IC50 in test [6] (read-out: Average, SD, n = 2) worked out at 446 nM; in test [6] (read-out: Rep 1), 471 nM; in [6] (read-out: Rep 2), 421 nM; in test [7] (read-out: Average, SD, n = 2) it was 319 nM; in test [7] (read-out: Rep 1), 135 nM; in test [7] (read-out: Rep 2), 503 nM.
Consider `CN(c1ccc(NC(=O)N2CCN(CCCN3CCOCC3)CC2)cc1)c1ccnc(Nc2ccc(CS(C)(=O)=O)cc2)n1.Cl` [GW830899A], for which the potency estimated from few doses in test [8] (CATDS: 3.6233110942478698E-2) is 457 nM.
On to `Cn1ncc2c(N)ncnc21` [SKF-18267], for which the potency estimated from few doses was 514 nM in test [9]; 382 nM in test [8] (CATDS: 7.7542498365532697E-3); 1510 nM in test [10]; 877 nM in test [11] (compound concentrations: 100 nM and 1000 nM (sheet 'Samples'), CATDS: 4.8185865403999398E-3); 1030 nM in test [12]; 1190 nM in test [13]. In addition, the potency estimated from few doses in test [14] is 801 nM; in [4] (CATDS: 3.5725639465568099E-3), 1820 nM; in [15] (compound concentrations: 100 nM and 1000 nM (sheet 'Samples'), CATDS: 8.6005526131726403E-3), 328 nM; in [16], 345 nM; in test [1] (compound concentrations: 100 nM and 1000 nM (sheet 'Samples'), CATDS: 3.42256468250394E-3), 2080 nM; in test [2] (compound concentrations: 100 nM and 1000 nM (sheet 'Samples'), CATDS: 4.8201807384516803E-3), 876 nM.
As for `Cc1cccc(Nc2nc(N[C@H]3CCCC[C@H]3N)ncc2C(N)=O)c1.Cl` [GSK986310C], the potency estimated from few doses in test [11] (setting [18]) was 1400 nM.
For the compound `Cc1cccc(Nc2nc(N[C@H]3CCNC3)ncc2C(N)=O)c1.Cl` [GSK2197149A], the potency estimated from few doses in test [15] (setting [18]) was 892 nM.
`Cc1cc(-c2ccnc(Nc3cccc(C#N)c3)n2)cc(C)c1O` [GSK1440913A]: the potency estimated from few doses in test [17] was 1430 nM.

(Values after PMC11062922 (Nature Chemical Biology, 2023).)
